This is part of a sample that, as a whole, favours compounds with a hit. Of some 83,000 tested, about 20% had one in any assay.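 Each cell line was grown in a 96-well plate and treated with one concentration of compound for 48 hours. Values below 10 were considered active.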 Active and inactive are the calls of the source.

For this assay, the system named is HCC-2998 colon. Kind of assay: NCI-60 one-dose screen, 48 h (100 = growth as untreated, 0 = no growth, -100 = all killed). The following applies: 10 µM unless noted.
Regarding `CC1(C)CC[C@]2(C(=O)N3CCOCC3)CC[C@]3(C)C(=CC[C@@H]4[C@@]5(C)C/C(=C/c6ccncc6)C(=O)C(C)(C)[C@@H]5CC[C@]43C)[C@@H]2C1`, the growth is -24.5% (active). Then `O=C(Nc1cccnc1Nc1ccc(Cl)cc1)c1cn(Cc2ccc(F)cc2)nn1`, with 100% (inactive); and `C=C1C(=O)O[C@H]2[C@H]1CC/C(CNC(=O)c1cc3ccccc3[nH]1)=C\CC[C@@]1(C)O[C@@H]21`, with -75.5% (active); and `C=CCN=C(N)SCCCCCCSC(N)=NCC=C`, with 93.1% (inactive). `CNC(=O)c1c(NC(=O)c2ccc(C(C)(C)C)cc2)sc2c(CN(C)C)c(O)ccc12`: the growth was -83.6% (active). To `COc1ccc(C/C(C)=C(\c2ccc(O)cc2)c2ccc(OCCN3CCCC3)cc2)cc1` belongs 104% (inactive).

Turning to `S=c1ssnc1-c1cccs1`, the growth was 98.4% (inactive).

For `COc1cc(/C=C/c2cc(/C=C/c3ccc(O)c(OC)c3)n(C(=O)Nc3ccc(F)cc3)n2)ccc1O`, the growth is 6.92% (active). As for `COc1cc2c3c(n(CCCCNCCCn4c5c(c6cc(OC)c(OC)cc6c4=O)C(=O)c4cc6c(cc4-5)OCO6)c(=O)c2cc1OC)-c1cc2c(cc1C3=O)OCO2`, the growth is 105% (inactive). In the case of `COc1cc(-c2cc(-c3ccc(Nc4ncnc5cc(Cl)ccc45)cc3)nc(N3CCN(C)CC3)n2)cc(OC)c1OC`, the growth was 110% (inactive). Then `COc1cc(C(=O)/C=C/c2ccc(N3CCN(C)CC3)cc2)cc(OC)c1OC`, with 101% (inactive); and `Cc1ccc2[nH]c(=O)c3c(c2c1)OC(N)=C(C#N)C31C(=O)c2cccc3cccc1c23` (configuration not stated), with 106% (inactive).

Values taken from PubChem BioAssay (NCI).
